Compound activity (PubChem)
This excerpt belongs to a sample that is enriched for hits.
FBPA Giardia inh = Giardia lamblia aldolase inhibition | Potency, µM (series often up to 59.6 µM), without a hit: at the top dose activity, negative = inhibition, most hits filed as inhibitors | purified Giardia FBPA | 290,000 tested, 0.71% active | A8B2U2; further: potency means the concentration at half of the fitted maximal effect; on the % scale 0 is the no-effect control and ±100 the full control effect; nearly all actives have a fitted effect of over 55% in size
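Giardia FBPA (40 nM reagent) was preincubated 10 min at RT with compound (up to 57.5 uM final), then substrate plus GAPDH/TPI/NAD/arsenate coupling system with diaphorase/resazurin was added; resorufin fluorescence (525/598 nm) was read after 20 min.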
RE007 growth inh = less growth of the S. pombe RE007 Vpr strain | S. pombe RE007 Vpr strain, BacTiter-Glo ATP luminescence, 24 h | Potency, µM (titrated, usually from 92.2 µM), without a hit: at the top dose activity change, negative = less growth, most hits filed as inhibitors | 360,000 tested, 0.21% active | AID 651644; active means well fitted falling curve with a large enough effect; inconclusive means small, poorly fitted or top-dose-only effect; inactive means no such curve, though single readings can be large or run the other way; further: potency means the concentration at half of the fitted maximal effect; on the % scale 0 is the no-effect control and ±100 the full control effect; nearly all actives have a fitted effect of over 50% in size
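Fission yeast strain RE007, carrying one chromosomally integrated HIV-1 vpr copy, was seeded at OD 0.01 in PMG+AL medium with 23 nL pinned compound. After 24 h at 30 °C and 99% humidity, viability was read by BacTiter-Glo luminescence.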
TbPYK inhibitor = inhibitors of Trypanosoma brucei pyruvate kinase. AID 624173. TbPYK enzyme, Kinase-Glo Plus ATP luminescence, 45 min. Potency, µM (titrated, usually from 76.8 µM), inactives show top-dose activity, negative = inhibition, actives largely listed as inhibitors. 410,000 tested, 0.12% active; further: potency means the concentration at half of the fitted maximal effect; on the % scale 0 is the no-effect control and ±100 the full control effect; nearly all actives have a fitted effect of over 50% in size
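Screened from lowest to highest concentration, compounds were pinned into TbPYK/substrate mixtures, and ADP (130 uM final) was added. Plates sat at room temperature for 45 min prior to Kinase-Glo Plus detection by luminescence.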
Shiga inhibitor = Shiga toxin inhibition; Vero cells, Shiga toxin protein synthesis inhibition reporter; inhibition, % at 38.7 µM; 290,000 tested, 9.2% active; AID 2315; in the data active means inhibition mostly above about 28%, no sharp cut-off; inactive means mostly below about 43%; further: 0% is about no effect
CHX counter = counter-screen hit for Shiga toxin inhibitors, cycloheximide; 300,000 tested, 12% active; max response, %; cell reporter, cycloheximide protein synthesis inhibition counterscreen; in the data active means max response mostly above about 13%, no sharp cut-off; inactive means mostly below about 14%; further: read at 38.3 µM for the half of the compounds with a filed dose; 0% is about no effect
LmPK inh = inhibitors of Leishmania mexicana pyruvate kinase; Q27686; AID 1721; Potency, µM (top dose mostly 57.5 µM), for the others: at the top dose activity change, negative = inhibition, usual class: inhibitors; purified LmPK, Kinase-Glo ATP luminescence, 1 h; 290,000 tested, 0.37% active; further: potency means the concentration at half of the fitted maximal effect; on the % scale 0 is the no-effect control and ±100 the full control effect
Target sequence (Q27686 whole entry, looked up): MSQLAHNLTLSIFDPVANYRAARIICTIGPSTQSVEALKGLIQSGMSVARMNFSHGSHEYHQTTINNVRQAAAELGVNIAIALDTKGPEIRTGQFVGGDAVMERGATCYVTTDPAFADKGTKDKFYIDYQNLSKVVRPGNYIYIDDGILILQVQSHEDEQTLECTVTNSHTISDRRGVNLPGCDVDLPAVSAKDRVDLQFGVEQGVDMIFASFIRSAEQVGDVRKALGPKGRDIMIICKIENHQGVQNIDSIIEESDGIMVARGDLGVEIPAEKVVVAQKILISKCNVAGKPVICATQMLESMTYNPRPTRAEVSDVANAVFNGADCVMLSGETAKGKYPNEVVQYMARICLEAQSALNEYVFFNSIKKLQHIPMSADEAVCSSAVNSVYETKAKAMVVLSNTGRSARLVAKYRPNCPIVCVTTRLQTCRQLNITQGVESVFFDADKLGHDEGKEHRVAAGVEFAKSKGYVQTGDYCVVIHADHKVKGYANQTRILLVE
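ATP generated from ADP (0.1 mM) and PEP (0.5 mM) by 0.1 nM LmPK over 1 h at room temperature (pH 7.2 imidazole buffer) was detected by coupled luciferase luminescence. Values were normalized to uninhibited and no-enzyme wells.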
* hit, by the source's call; [ ] = another dose, or the depositor's remark. Unless noted, the call rests on the fitted dose curve; in most records, active means well fitted curve in the direction sought with a large enough effect; inconclusive means small, poorly fitted or top-dose-only effect, or another doubt; inactive means no such curve, though single readings can be large; an effect the other way counts as inactive or inconclusive.

CC1=C(C(=O)N(C)C)CC(CC(=O)NCc2cccs2)C(=O)N1CCCN1CCCC1=O (configuration not stated) was read as RE007 growth inh -1% and TbPYK inhibitor -1%.
Screening O=C(NC1CCCC1)C1CCN(c2cnccn2)CC1 returned FBPA Giardia inh 1%, RE007 growth inh -14%, TbPYK inhibitor -7%, Shiga inhibitor 14, CHX counter -1 and LmPK inh 2%.
O=C(c1cc(-c2ccc(F)cc2)on1)N1CCCc2ccccc21 was read as FBPA Giardia inh -1%, RE007 growth inh -13%, TbPYK inhibitor -15%, Shiga inhibitor 64*, CHX counter 46* and LmPK inh 1%.
`Cc1ccc(NC(=O)CCn2c(=O)c3cccn3c3ccccc32)c(Cl)c1` gave TbPYK inhibitor 1%.
O=C(NC1CCCCC1)c1cc2nc(-c3ccco3)cc(C(F)(F)F)n2n1 was read as FBPA Giardia inh 7%, RE007 growth inh 13%, TbPYK inhibitor 9%, Shiga inhibitor 5, CHX counter -2 and LmPK inh 8%.
For CCCCCCc1cc2cc(-c3nnc(-c4cccc(Cl)c4)o3)c(=O)oc2cc1O the results were TbPYK inhibitor 4%.
`CC(=O)Nc1ccc(SCC(=O)c2cc(C)n(-c3ccccc3)c2C)cc1` gave FBPA Giardia inh 1%, RE007 growth inh -6%, TbPYK inhibitor -6%, Shiga inhibitor 86, CHX counter 45* and LmPK inh -2%.
For O=C(CSc1nnc2ccc3ccccc3n12)N1CCOCC1 the results were FBPA Giardia inh -5%, RE007 growth inh 14%, TbPYK inhibitor 5%, Shiga inhibitor 32*, CHX counter 63* and LmPK inh -4%.
For COc1ccc(C(=O)C2CCCN(C(=O)CCC3=NNC(=O)CC3)C2)c(C)c1 (configuration not stated) the results were FBPA Giardia inh 5%, RE007 growth inh -3%, TbPYK inhibitor -5%, Shiga inhibitor 17, CHX counter -4 and LmPK inh -1%.
`CCN1CCN(Cc2ccc(NC(=O)Nc3ccc(SC)cc3)cc2)CC1` gave FBPA Giardia inh 7%, RE007 growth inh 7%, TbPYK inhibitor 1%, Shiga inhibitor 58*, CHX counter 44* and LmPK inh -1%.
`COc1cccc(C2CC(c3cccs3)=NN2C(=O)CCC(=O)O)c1OC` (configuration not stated) gave FBPA Giardia inh 9%, RE007 growth inh -3%, TbPYK inhibitor -6%, Shiga inhibitor 19, CHX counter 11* and LmPK inh 0%.
For Cc1cc(O)c(C2=Nc3ccccc3SC(c3ccc(Cl)cc3)C2)c(=O)o1 (configuration not stated) the results were FBPA Giardia inh -9%, RE007 growth inh -13%, TbPYK inhibitor -12%, Shiga inhibitor 34*, CHX counter 48* and LmPK inh 2%.
For CN1CCN(S(=O)(=O)c2ccc(NC(=S)NC(=O)c3ccccc3)cc2)CC1 the results were FBPA Giardia inh inconclusive, RE007 growth inh -8%, TbPYK inhibitor -22%, Shiga inhibitor 36, CHX counter 21* and LmPK inh 0%.
`CCn1cnc2cc(NCc3ccncc3)ccc21` gave FBPA Giardia inh -29%, RE007 growth inh 2%, TbPYK inhibitor -6%, Shiga inhibitor 32, CHX counter 1 and LmPK inh 1%.
Screening COc1cccc(CNC(=O)CCC2CCCN(C(=O)c3cc4ccccc4o3)C2)c1 (configuration not stated) returned FBPA Giardia inh -3%, RE007 growth inh -16%, TbPYK inhibitor -2%, Shiga inhibitor 68*, CHX counter 48* and LmPK inh inconclusive.
`CCOc1ccc(-c2nonc2NC(=O)c2oc3c(C)c(C)ccc3c2C)cc1OCC` gave TbPYK inhibitor -3%.
CC[C@H](C)[C@H](NC(=O)CNC(=O)[C@H](CCCNC(=N)N)NC(=O)[C@H](CO)NC(=O)[C@H](C)NC(=O)[C@H](Cc1ccc(O)cc1)NC(=O)[C@H](Cc1c[nH]c2ccccc12)NC(=O)[C@H](C)NC(=O)[C@@H]1CCCN1C(=O)[C@H](CC(N)=O)NC(=O)[C@@H](NC(=O)[C@H](CC(=O)O)NC(=O)[C@@H]1CCCN1C(=O)[C@@H](NC(=O)[C@H](CCCNC(=N)N)NC(=O)[C@@H](NC(=O)[C@H](CCC(=O)O)NC(=O)[C@H](CCSC)NC(=O)[C@H](CO)NC(=O)[C@H](Cc1cnc[nH]1)NC(=O)[C@H](CCCNC(=N)N)NC(=O)[C@H](Cc1cnc[nH]1)NC(=O)[C@@H](NC(=O)[C@H](CCCNC(=N)N)NC(=O)[C@@H](N)CO)[C@@H](C)O)[C@@H](C)CC)[C@@H](C)O)[C@@H](C)CC)C(=O)N[C@@H](CCCNC(=N)N)C(=O)N1CCC[C@H]1C(=O)N[C@H](C(=O)NCC(=O)N[C@@H](CCCNC(=N)N)C(=O)N[C@@H](Cc1ccccc1)C(N)=O)C(C)C was read as FBPA Giardia inh 3%, Shiga inhibitor -2 and CHX counter -9.
For COc1ccccc1-c1ccc2c(c1)C(C)(Cc1cccc(C#N)c1)C(=O)N2 (configuration not stated) the results were RE007 growth inh 5% and TbPYK inhibitor 0%.
For CCOC(=O)CN(C)C(=O)C1CC(CO[Si](C)(C)C(C)(C)C)=CN1C(=O)OC(C)(C)C (configuration not stated) the results were FBPA Giardia inh -1%, Shiga inhibitor 4 and CHX counter 7.
Cn1ccc(C(=O)NC(=S)N2CCSCC2)n1 was read as FBPA Giardia inh inconclusive, RE007 growth inh -23%, TbPYK inhibitor -5%, Shiga inhibitor 12, CHX counter 12* and LmPK inh -3%.
`O=C(NCc1ccc(Cl)cc1)c1cc(-c2ccco2)on1` gave FBPA Giardia inh 6%, RE007 growth inh -20%, TbPYK inhibitor -4%, Shiga inhibitor -15, CHX counter 10 and LmPK inh -1%.
Cc1cccc(/C(N)=N/OC(=O)Cc2ccccc2)c1 was read as FBPA Giardia inh 3%, RE007 growth inh -3%, TbPYK inhibitor 0%, Shiga inhibitor 81*, CHX counter 41* and LmPK inh -8%.
For O=C(NNC(=O)c1cc2ccccc2cc1O)NC1CCCCC1 the results were FBPA Giardia inh -8%, RE007 growth inh 9%, TbPYK inhibitor -10%, Shiga inhibitor 23, CHX counter 12 and LmPK inh 4%.
COc1cc(/C=N/N2CCN(c3ccccc3OC)CC2)ccc1O was read as FBPA Giardia inh -6%, RE007 growth inh -10%, TbPYK inhibitor -12%, Shiga inhibitor active, CHX counter 26* and LmPK inh -3%.
O=C(CSc1nnc(-c2ccccn2)o1)Nc1ccccc1 was read as FBPA Giardia inh -7%, RE007 growth inh -7%, TbPYK inhibitor 2%, Shiga inhibitor 65*, CHX counter 20 and LmPK inh 1%.
`COc1ccc2nc(NC(=O)CCc3cc(OC)c(OC)c(OC)c3)sc2c1` gave FBPA Giardia inh -8%, RE007 growth inh 1%, TbPYK inhibitor 3%, Shiga inhibitor -16, CHX counter 8 and LmPK inh 5%.
Screening Cc1ccccc1Nc1c(-c2ccco2)nc2c(C)cccn12 returned TbPYK inhibitor 2%.
For O=C(/C=C\Nc1ccccc1Br)c1ccc2c(c1)OCO2 the results were FBPA Giardia inh -10%, RE007 growth inh -12%, TbPYK inhibitor 0%, Shiga inhibitor -6, CHX counter -3 and LmPK inh 6%.
